Results filed as inconclusive are left out. Activity calls are given as the source filed them. Calls come from the whole dose curve; as a rule, active = well fitted inhibition curve with a large enough effect; inconclusive = small, poorly fitted or top-dose-only effect; inactive = flat fitted curve, though single readings scatter.
Columns and labels:
Assay in all cases: qHTS profiling for inhibitors of Plasmodium falciparum proliferation (AID 504749); note: nearly all actives have a fitted effect of over 60% in size
Conditions in all cases: P. falciparum in erythrocytes, SYBR Green DNA, 72 h; series mostly up to 28.7 µM
CP335 = test system: CP335
Procedure, shortened: (§1)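 P. falciparum-infected erythrocytes (0.3% parasitemia, 2.5% hematocrit) incubated with compound 72 h at 37 C, 5% CO2. Parasite DNA detected by SYBR Green after lysis, overnight at room temperature; normalised to 0.29 uM artemisinin and DMSO.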

DFO2036 = test system: DFO2036
Procedure, shortened: as §1

DIV14 = test system: DIV14
Procedure, shortened: as §1

DIV17 = test system: DIV17
Procedure, shortened: as §1

DIV30 = test system: DIV30
Procedure, shortened: as §1

Dd2 = test system: Dd2
Procedure, shortened: as §1

ECU = test system: ECU
Procedure, shortened: as §1

FAB9 = test system: FAB9
Procedure, shortened: as §1

GB4 = test system: GB4
Procedure, shortened: as §1

HB3 = test system: HB3
Procedure, shortened: as §1

Measured: Potency

Cc1cc(=O)[nH]c(=S)[nH]1
inactive: CP335 | DFO2036 | DIV14 | DIV17 | DIV30 | Dd2 | ECU | FAB9 | GB4 | HB3

CC(=O)Nc1cccc(O)c1
inactive: CP335 | DFO2036 | DIV14 | DIV17 | DIV30 | Dd2 | ECU | FAB9 | GB4 | HB3

CCc1cccc(CC)c1NC(=O)CN(CC(=O)O)CC(=O)O
inactive: CP335 | DFO2036 | DIV14 | DIV17 | DIV30 | Dd2 | ECU | FAB9 | GB4 | HB3

OCc1ccc(Cl)cc1Cl
inactive: CP335 | DFO2036 | DIV14 | DIV17 | DIV30 | Dd2 | ECU | FAB9 | GB4 | HB3

NS(=O)(=O)c1ccc(NC(=O)CCC(=O)O)cc1
inactive: CP335 | DFO2036 | DIV14 | DIV17 | DIV30 | Dd2 | ECU | FAB9 | GB4 | HB3

CCOC(=O)[C@H](CCc1ccccc1)N[C@@H](C)C(=O)N1CCC[C@H]1C(=O)O
inactive: CP335 | DFO2036 | DIV14 | DIV17 | DIV30 | Dd2 | ECU | FAB9 | GB4 | HB3

Cn1c(=O)c2c(ncn2CCO)n(C)c1=O
inactive: CP335 | DFO2036 | DIV14 | DIV17 | DIV30 | Dd2 | ECU | FAB9 | GB4 | HB3

Cc1c(NC(C)C)c(=O)n(-c2ccccc2)n1C
inactive: CP335 | DFO2036 | DIV14 | DIV17 | DIV30 | Dd2 | FAB9 | GB4 | HB3

Cc1ccc(S(=O)(=O)NC(=O)NC2CCCCC2)cc1
inactive: CP335 | DFO2036 | DIV14 | DIV17 | DIV30 | ECU | FAB9 | GB4 | HB3

COc1cc(O)cc(O)c1
inactive: CP335 | DFO2036 | DIV14 | DIV30 | Dd2 | ECU | FAB9 | GB4 | HB3

CC(=O)NS(=O)(=O)c1ccc(N)cc1
inactive: CP335 | DFO2036 | DIV14 | DIV17 | DIV30 | Dd2 | ECU | FAB9 | GB4 | HB3

CC(=O)Nc1ccc(OCCOCCOc2ccc(NC(C)=O)cc2)cc1
inactive: CP335 | DFO2036 | DIV14 | DIV30 | Dd2 | ECU | FAB9 | GB4 | HB3

Nc1ccncc1N
inactive: CP335 | DFO2036 | DIV14 | DIV17 | DIV30 | Dd2 | ECU | FAB9 | GB4 | HB3

Cc1cc(NC(=O)C2=C(O)c3ccccc3S(=O)(=O)N2C)no1
inactive: CP335 | DFO2036 | DIV14 | DIV30 | Dd2 | ECU | FAB9 | GB4 | HB3

O=c1[nH]c(=O)c2ccccc2o1
inactive: CP335 | DFO2036 | DIV14 | DIV17 | DIV30 | Dd2 | ECU | FAB9 | GB4 | HB3

O=C(CCBr)N1CCN(C(=O)CCBr)CC1
inactive: CP335 | DFO2036 | DIV14 | DIV17 | DIV30 | Dd2 | ECU | FAB9 | GB4 | HB3

Cn1c([N+](=O)[O-])cnc1COC(N)=O
inactive: CP335 | DFO2036 | DIV14 | DIV30 | Dd2 | ECU | FAB9 | GB4 | HB3

COc1ccc(C(=O)NCc2ccc(OCCN(C)C)cc2)cc1OC
inactive: CP335 | DFO2036 | DIV14 | DIV30 | Dd2 | ECU | FAB9 | GB4 | HB3

O=C1c2ccccc2S(=O)(=O)N1CCCCN1CCN(c2ncccn2)CC1
inactive: CP335 | DFO2036 | DIV14 | DIV30 | Dd2 | ECU | FAB9 | GB4 | HB3

O=C(O)Cc1cn(-c2ccccc2)nc1-c1ccc(Cl)cc1
inactive: CP335 | DFO2036 | DIV14 | DIV17 | DIV30 | Dd2 | ECU | FAB9 | GB4 | HB3

NS(=O)(=O)c1cc(-c2nn[nH]n2)c(NCc2cccs2)cc1Cl
inactive: CP335 | DFO2036 | DIV14 | DIV17 | DIV30 | Dd2 | ECU | FAB9 | GB4 | HB3

NS(=O)(=O)c1cc2c(cc1C(F)(F)F)NCNS2(=O)=O
inactive: CP335 | DFO2036 | DIV14 | DIV17 | DIV30 | Dd2 | ECU | FAB9 | GB4 | HB3

CCc1nnc(NS(=O)(=O)c2ccc(N)cc2)s1
inactive: CP335 | DFO2036 | DIV14 | DIV17 | DIV30 | Dd2 | ECU | FAB9 | GB4 | HB3

Reference: PubChem BioAssay (NCATS)
